We go through 40 compounds from PubChem BioAssay (EPA / NIEHS).

Structures are written as SMILES. Active and inactive are the calls of the source. How the source made its calls: active means hit-call score of the fitted dose curve at least 0.9, where 1 is the maximum; inactive means score below 0.9.

Chain of Hepatocyte nuclear factor 6 (Homo sapiens) (Q9UBC0 whole entry, looked up): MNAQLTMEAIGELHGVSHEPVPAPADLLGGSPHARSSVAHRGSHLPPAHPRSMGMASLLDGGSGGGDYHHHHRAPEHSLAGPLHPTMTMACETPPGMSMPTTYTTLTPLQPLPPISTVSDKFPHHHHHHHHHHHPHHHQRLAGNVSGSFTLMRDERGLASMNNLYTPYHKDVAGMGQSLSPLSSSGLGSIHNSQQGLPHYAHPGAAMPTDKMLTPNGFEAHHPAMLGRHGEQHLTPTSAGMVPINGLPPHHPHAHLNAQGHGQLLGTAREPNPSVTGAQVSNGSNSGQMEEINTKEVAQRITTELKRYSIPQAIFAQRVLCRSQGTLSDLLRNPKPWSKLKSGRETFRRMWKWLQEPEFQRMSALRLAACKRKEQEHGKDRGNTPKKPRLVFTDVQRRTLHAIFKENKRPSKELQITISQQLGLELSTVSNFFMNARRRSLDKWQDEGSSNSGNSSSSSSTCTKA

In this experiment the target is Hepatocyte nuclear factor 6 (Homo sapiens) (UniProt Q9UBC0). Put plainly: ATG_HNF6_CIS: Attagene CIS-FACTORIAL HepG2 Assay for human Hepatocyte Nuclear Factor 6 (HNF6) (AID 2282952). To be noted: HepG2 Attagene cis-factorial HNF6 reporter transcription; actives raise or lower the signal. On the procedure:
ATG_CIS is a cell-based, multiplexed-readout assay that uses HepG2, a human liver cell line, with measurements taken at 24 hours after chemical dosing in a 24-well plate.ATG_HNF6_CIS is one of 52 assay component(s) measured or calculated from the ATG_CIS assay. It is designed to make measurements of mRNA induction, a form of inducible reporter, as detected with fluorescence intensity signals by Reverse transcription polymerase chain reaction (RT-PCR) and Capillary electrophoresis technology.Data from the assay component ATG_HNF6_CIS was analyzed into 1 assay endpoint. This assay endpoint, ATG_HNF6_CIS, was analyzed with bidirectional fitting relative to DMSO as the negative control and baseline of activity. Using a type of inducible reporter, measures of mRNA for gain or loss-of-signal activity can be used to understand the reporter gene at the transcription factor-level as they relate to the gene ONECUT1. Furthermore, this assay endpoint can be referred to as a primary readout, because this assay has produced multiple assay endpoints where this one serves a reporter gene function. To generalize the intended target to other relatable targets, this assay endpoint is annotated to the dna binding intended target family, where the subfamily is homeobox protein.
Human liver HepG2 cells are transiently transfected with multiple reporter transcription units (MRTUs) in 6-well plates using FuGene 6 reagent (Roche; 3 ml FuGene/1 mg DNA). The MRTU constructs are regulated by a cis-regulating element (promoter). […] A major difference between the CIS and TRANS system is that in CIS activities of endogenous TFs are measured, whereas the TRANS assay evaluates changes in activities of exogenous, chimeric NR-Gal4 proteins. […] At the end of 24 hour incubation, total RNA was isolated using TriZol reagent (Invitrogen). The isolated RNA is then reverse-transcribed using oligo(dT) primer and Mo-MLV reverse transcriptase (Invitrogen) with DNAse I (Ambion) treatment for 30 min. The one-tenth of the produced cDNA was amplified by PCR using Taq DNA polymerase (Invitrogen) and two reporter sequence-specific primers. The PCR products were fluorescently labeled by primer extension with 6-arboxyfluorescein (6-FAM) 5'-labeled reporter sequence-specific primer (2 min at 95 C, 20 s at 68 C and 10 min at 72 C) and these products were digested with 5U of HpaI (New England Biolabs) for 2h at 37 C. The fragments were purified using Qiaquick PCR columns (Qiagen), analyzed on an ABI 3130xL genetic analyzer (Applied Biosystems) with peak positions identified by using a set of X-rhodamine (ROX)-labeled MapMarker1000 molecular weight standards (BioVentures). The raw capillary electrophoresis data was processed using Attagraph software (Attagene).
On to `O=C(C=Cc1ccccc1)OCc1ccccc1`, for which the result was inactive.

For `CC(C)COC(=O)C=Cc1ccccc1`, the compound was called inactive.

Regarding `Clc1nc2ccccc2s1`, the result was inactive.

Take `C[Si](C)(CCCN)O[Si](C)(C)CCCN`: the result was inactive.

Take `CC(C)=CC1CC(C)CCO1` (stereo not given): the call was inactive.

Regarding `O=C1c2ccccc2C(=O)C1c1nc2ccccc2c(Br)c1O`, the outcome was inactive.

Turning to `c1ccc(-c2ccccn2)nc1`, the result was inactive.

On to `O=C1Nc2ccccc2C1(c1ccc(O)cc1)c1ccc(O)cc1`, for which the outcome was inactive.

With `CN(C)c1ccc(N=Nc2ccccc2C(=O)O)cc1`, the result was inactive.

With `CCC(=O)Oc1ccc(/C(CC)=C(\CC)c2ccc(OC(=O)CC)cc2)cc1`, the compound was called inactive.

`[Cl][Bi]([Cl])([c]1ccccc1)([c]1ccccc1)[c]1ccccc1`: the compound was called inactive.

As to `C=CC(=O)OCC(Br)CBr` (stereo not given), the call was inactive.

For `Cc1cc(C)c(C)cc1C`, the compound was classed as inactive.

For `CCCCCC/C=C/C=O`, the outcome was inactive.

Regarding `CCC(Cc1ccccc1)(C(=O)c1ccc(N2CCOCC2)cc1)N(C)C` (stereo not given), the compound was called inactive.

Consider `CC(C)=CCC/C(C)=C\C#N`, for which the compound was classed as inactive.

For `O=c1c2ccccc2oc2ccccc12`, the result was inactive.

`C=C1C2CCC(C2)C1(C)C` (stereo not given): the call was inactive.

For `CCCCNc1ccc(NCCCC)c2c1C(=O)c1ccccc1C2=O`, the compound was called inactive.

For `O=C1CCC(=O)N1Cl`, the outcome was inactive.

For `COC(=O)/C=C/C(C)=C\C=C\C(C)=C\C=C\C=C(C)\C=C\C=C(C)\C=C\C(=O)O`, the compound was classed as inactive.

`CCCCCc1ccc(Cl)cc1`: the compound was called inactive.

In the case of `Cc1ccc(N)c([N+](=O)[O-])c1`, the compound was classed as inactive.

Turning to `NC(=O)OCC(COC(N)=O)c1ccccc1`, the compound was called inactive.

As for `C=CC(=O)OCCOC(=O)C=C`, the compound was classed as inactive.

Regarding `O=C(O)c1ccccc1Nc1cccc(C(F)(F)F)c1`, the result was inactive.

With `O=C(Nc1ccccc1SSc1ccccc1NC(=O)c1ccccc1)c1ccccc1`, the compound was classed as inactive.

Take `O=C1C=CC(=O)O1`: the compound was classed as inactive.

`O=CN1CCCCC1`: the compound was called inactive.

With `O=C1c2cccc(O)c2C(=O)c2c(O)cc(CO)cc21`, the outcome was inactive.

`COC=O`: the outcome was inactive.

For the compound `C=C(C)C(=O)OCCO`, the outcome was inactive.

As for `CCCOCCOCCOCCO`, the compound was called inactive.

Turning to `O=C1CCCCCCCCCCC(=O)OCCO1`, the compound was called inactive.

`O=C(Nc1ccccc1)c1ccccc1O`: the result was inactive.

With `OC1CCCC1`, the call was inactive.

Consider `O=C(/C=C/C=C/c1ccc2c(c1)OCO2)N1CCCCC1`, for which the outcome was inactive.

For the compound `CCCCCCCCCCOS(=O)(=O)O`, the outcome was inactive.

In the case of `CC(C)(c1cc(Br)c(OCCO)c(Br)c1)c1cc(Br)c(OCCO)c(Br)c1`, the AC50 (in general, the midpoint of the concentration-response curve, whichever way the signal moves) was 42.2 µM (active).

Take `O=C(C(Cl)Cl)N1CCOC12CCCCC2`: the outcome was inactive.
